The nature of this assay: HT29 colon tumor cell growth inhibition, primary screen, imaging, high content imaging, 48 h, CellTiter-Glo (AID 771).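 As to condensed nuclei: condensed means Hoechst nuclear area under control median minus 1.5 SD.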 As to conditions: HCS imaging cell count, at 10 µM, stronger effect = higher value; for condensed nuclei: measured here: percent cells with condensed nuclei.
The mark [1] stands for this setting: measured here: ATP CellTiter-Glo viability inhibition.

Hit rate of the full screen: of about 3,300 compounds, about 55 (2%) were called active. This is one part of a sample in which actives are shown more often than they occur.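 The calls were made as follows: active = growth inhibition above 90%, meaning viable cell count by imaging cut by more than 90% versus vehicle controls; inactive = growth inhibition below 90%.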

For `CCCCOc1ccccc1C(=O)NCCCC(=O)O`, the growth inhibition is 45.1% (inactive) and the condensed nuclei is 2.4%. Moreover, under setting [1], the growth inhibition was 27.4%.
The matching figures for `CN(C1CCS(=O)(=O)C1)S(=O)(=O)c1cccc2nsnc12` (stereo not given): -12.3% (inactive), 8.15% and 2.06%.
On the same counts, the results for `COc1ccccc1N1CCN(C2CCN(C(=O)c3cccs3)CC2)CC1` are 32% (inactive), 4.31% and 11.2%.
With `COc1ccc(/C(O)=C2\C(=O)C(=O)N(c3cc(C)on3)C2c2cccc(OC)c2OC)cc1C` (stereo not given), the growth inhibition was 37.5% (inactive) and the condensed nuclei came to 2.33%. In addition, the growth inhibition under setting [1] is -6.66%.
On the same counts, the results for `COC(=O)c1cc(Br)c(=O)n(CCc2ccc(F)cc2)c1` are 43.4% (inactive), 1.12% and 17.2%.
On the same counts, the results for `c1ccc(CN2CCN(c3ncnc4c3[nH]c3ccccc34)CC2)cc1` are 89.4% (inactive), 10.8% and 57.3%.
The matching figures for `CC1=C(C(=O)Nc2ccccc2)C(c2ccncc2)C(C#N)=C(SCC(=O)NC(C)C)N1` (stereo not given): 38.7% (inactive), 1.77% and 0.29%.
Take `N#CC1=C(N)NC(SCc2ccc(F)cc2)=C(C#N)C12CCCCC2`: the growth inhibition was 95.4% (active) and the condensed nuclei was 27.3%. In addition, the growth inhibition under setting [1] worked out at 69.3%.
On the same counts, the results for `CCN(CC)CCNC(=O)c1ccccc1N` are 25.6% (inactive), 0.38% and 4.22%.
The matching figures for `Brc1ccc2c(c1)CNc1c(ncnc1N1CCOCC1)O2`: 45.1% (inactive), 0.48% and 12.2%.
Regarding `CCCc1nnc(SCc2ccc(OCC)cc2)n1N`, the growth inhibition is 34.1% (inactive) and the condensed nuclei was found to be 1.98%. Also, under setting [1], the growth inhibition was 0.5%.
The matching figures for `N#CC1=C(SCC(=O)c2ccc(Br)cc2)NC2=C(C(=O)CCC2)C1c1ccco1` (stereo not given): 68.9% (inactive), 7.14% and 54.1%.
On the same counts, the results for `COc1ccc2[nH]c3c(N4CCN(Cc5ccc6c(c5)OCO6)CC4)ncnc3c2c1` are 40.6% (inactive), 3.53% and 20.9%.
The matching figures for `Cn1c(=NCC(O)COc2ccccc2)sc2ccccc21` (stereo not given): 25.5% (inactive), 3.63% and -13.5%.
`COC(=O)c1[nH]c2cc(OC)ccc2c1NC(=O)CCN1CCCC(C)(C)C1`: the growth inhibition was 5.81% (inactive) and the condensed nuclei was found to be 1.83%. In addition, the growth inhibition under setting [1] is 8.79%.
For the compound `Cc1ccc2[nH]c3c(N4CCN(Cc5ccc6c(c5)OCO6)CC4)ncnc3c2c1`, the growth inhibition was 94.2% (active) and the condensed nuclei is 25.3%. Under setting [1], the growth inhibition was 91.8%.
Take `CCCCCCCCNC(C)C(O)c1ccc(SC(C)C)cc1` (stereo not given): the growth inhibition is 99.7% (active) and the condensed nuclei stood at 50%.
`CCCSc1ccc2nc(NC(=O)OC)[nH]c2c1`: the growth inhibition is 90.4% (active) and the condensed nuclei was found to be 33.3%.
For `O=c1c(C=NCCCn2ccnc2)c(-c2ccccc2)[nH]n1-c1nc2ccccc2s1`, the growth inhibition was 1.39% (inactive) and the condensed nuclei turned out to be 3.29%. For the same compound, the growth inhibition under setting [1] was 1.73%.
